Test results from paper PMC4336329 (PLoS ONE, 2015).
In all, about 310,000 compounds went through this assay and about 14,000 (4.5%) showed an effect of 50% or more. The effect is printed as a negative number. What follows is part of a selection rich in strong results, with near analogues and random picks from the rest.

biological target: human ether-à-go-go-related gene (hERG) potassium channel (human, UniProt Q12809); assay: primary screen, population patch clamp on CHO cells stably expressing hERG; higher = less effect of the substance
Sequence (Q12809 whole entry, looked up): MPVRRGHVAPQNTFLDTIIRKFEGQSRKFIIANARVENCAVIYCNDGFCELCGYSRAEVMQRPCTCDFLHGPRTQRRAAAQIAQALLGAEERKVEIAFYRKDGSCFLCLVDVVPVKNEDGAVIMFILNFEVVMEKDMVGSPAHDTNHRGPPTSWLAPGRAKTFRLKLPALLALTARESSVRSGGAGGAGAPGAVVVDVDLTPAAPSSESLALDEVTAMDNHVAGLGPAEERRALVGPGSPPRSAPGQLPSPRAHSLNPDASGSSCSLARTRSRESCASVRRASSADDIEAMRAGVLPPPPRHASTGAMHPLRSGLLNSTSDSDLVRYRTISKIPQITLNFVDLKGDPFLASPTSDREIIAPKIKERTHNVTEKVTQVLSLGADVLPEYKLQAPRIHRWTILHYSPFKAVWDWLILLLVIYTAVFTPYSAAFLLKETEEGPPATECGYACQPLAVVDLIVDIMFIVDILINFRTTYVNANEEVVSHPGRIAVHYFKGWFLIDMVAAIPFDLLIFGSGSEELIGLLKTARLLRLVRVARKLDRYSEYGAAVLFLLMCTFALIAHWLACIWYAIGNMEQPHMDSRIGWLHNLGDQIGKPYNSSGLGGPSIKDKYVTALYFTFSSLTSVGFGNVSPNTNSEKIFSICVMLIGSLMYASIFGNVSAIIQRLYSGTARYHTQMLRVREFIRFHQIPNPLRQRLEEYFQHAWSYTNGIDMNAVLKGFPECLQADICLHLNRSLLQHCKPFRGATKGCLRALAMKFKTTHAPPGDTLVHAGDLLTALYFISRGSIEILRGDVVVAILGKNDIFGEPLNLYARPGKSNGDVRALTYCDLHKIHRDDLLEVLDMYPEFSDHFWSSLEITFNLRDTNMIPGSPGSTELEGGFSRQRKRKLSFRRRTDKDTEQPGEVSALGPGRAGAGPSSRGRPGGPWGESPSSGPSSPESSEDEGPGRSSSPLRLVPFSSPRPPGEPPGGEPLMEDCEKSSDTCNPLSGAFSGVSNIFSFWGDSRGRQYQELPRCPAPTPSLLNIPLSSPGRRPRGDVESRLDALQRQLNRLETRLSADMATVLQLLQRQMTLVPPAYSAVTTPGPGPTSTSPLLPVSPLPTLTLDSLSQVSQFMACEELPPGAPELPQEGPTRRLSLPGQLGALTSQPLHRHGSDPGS
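Note: peak tail current of the secondary pulse compared with the same well before compound.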

| SMILES | hERG current change (%, negative = inhibition) at 10uM [%] |
| --- | --- |
| O=C(NC(=S)Nc1nc(-c2ccc([N+](=O)[O-])cc2)cs1)c1ccco1 | 16.5 |
| CC(=O)OCC1(C)CN(c2ccccc2)NC1=O (stereo not shown) | 13.7 |
| O=C(COCc1cc(-c2ccc3c(c2)OCO3)on1)Nc1cccnc1 | 10 |
| O=C(NC1CCN(Cc2ccccc2)CC1)c1ccc(Oc2cc(Cl)cc(Cl)c2)o1 | -6.95 |
| CCc1nnc(NC(=O)CN2CCN(c3nc(-c4ccccc4)cs3)CC2)s1 | -11.8 |
| O=C(Nc1cc(Cl)cc(Cl)c1)N1CCCN(Cc2ccccc2)CC1 | -76.3 |
| Cc1ccc(S(=O)(=O)N2CCOCC2)cc1NC(=O)c1cc([N+](=O)[O-])ccc1N1CCOCC1 | -67.7 |
| Cc1c(CCC(=O)NCC(=O)NCC(=O)O)c(=O)oc2cc3oc4c(c3cc12)CCCC4 | 4.87 |
| CCOc1nc(Nc2ccc(OC)cc2)nc(N2CCOCC2)n1 | -4.52 |
| Cc1nn(-c2cc(N3CCOCC3)ccc2N)c(=O)c2ccccc12 | 0.574 |
| Cc1ccc(-n2c(SCC(=O)N3CCOCC3)nnc2-c2cccnc2)cc1C | -16.9 |
| CN(Cc1ccccc1)C(=O)C1CCCN(Cc2ccc(Cl)cc2)C1.O=C(O)C(=O)O (stereo not shown) | -71 |
| CCN(Cc1ccccc1)C(=O)c1ccc(N(C)S(=O)(=O)c2ccc(C)cc2)cc1 | -38.7 |
| OC(CCN1CCCCC1)c1ccc(-c2ccccc2)cc1 (stereo not shown) | -56.4 |
| O=C(CSc1nnc(-c2ccncc2)o1)N1CCCC1 | -19.1 |
| COc1cccc(CNC(=O)COc2ccc(C(=O)c3ccccc3)cc2)c1 | -11.7 |
| Cc1nc2nc(COc3ccccc3)[nH]n2c(=O)c1Cc1ccccc1 | 0.308 |
| CC(=NCC1CCCO1)c1c(O)n(-c2ccc(C)cc2)c(=O)[nH]c1=O (stereo not shown) | -8.18 |
| CC1CCCN(S(=O)(=O)c2ccc(CN3C(=O)c4cccnc4C3=O)cc2)C1 (stereo not shown) | -58 |
| Cc1ccc(C(=O)Nc2ccccc2SCC2CSc3nc4ccccc4c(=O)n32)cc1 (stereo not shown) | -68.4 |
| COCCN(C/C=C/c1ccccc1)C/C=C/c1ccccc1 | -69.4 |
| O=c1c2ccccc2nc2n1C(CSc1ccc(F)cc1)CS2 (stereo not shown) | -33.3 |
| O=C(COc1ccc([N+](=O)[O-])cc1)N(Cc1ccccc1)Cc1ccccc1 | -41.5 |
| Cc1onc(-c2ccccc2)c1C(=O)N(C)CCc1ccccn1 | 7.12 |
| CS(=O)(=O)Cc1ccc(C(=O)N2CCCC2c2cccs2)cc1 (stereo not shown) | 16.9 |
| CCCCN(CC)CCNC(=O)c1nn(-c2ccc(OC)cc2)c(=O)c2c1c1ccccc1n2C | 0.748 |

| SMILES | hERG current change (%, negative = inhibition) at 10uM [%] |
| --- | --- |
| CCCCNC(=O)CSc1nnc(-c2cccc(S(=O)(=O)N3CCOCC3)c2)o1 | -18.1 |
| CCOC(=O)c1cnc2c(OC)cccc2c1N1CCN(c2ccccc2OC)CC1 | -45.4 |
| CCc1nc2c(c(=O)c3ccccc3n2C)c(=O)n1C1CCCCCC1 | -1.73 |
| CCN1CCC(O)(c2ccccc2)C(C(=O)c2ccccc2)C1 (stereo not shown) | -7.58 |
| O=C(NCc1cccc(C(F)(F)F)c1)C1CCCN(c2ncccn2)C1 (stereo not shown) | -37.1 |
| CCN(CC)CCCN(Cc1cc2cc3c(cc2[nH]c1=O)OCO3)C(=S)Nc1ccc(OC)cc1 | -46.8 |
| CCOC(=O)c1ccc(CS(=O)c2ccc(Cl)cc2)o1 (stereo not shown) | -3.47 |
| O=C(Cn1c(=O)n(Cc2ccc3c(c2)OCO3)c(=O)c2ccccc21)N1CCCc2ccccc21 | 4.46 |
| Cc1oc(-c2ccc(Cl)cc2)nc1CN1CCCC(C(=O)NCc2ccccn2)C1 (stereo not shown) | -67.8 |
| CN1CCc2nc(N)c(C#N)c(-c3ccccc3)c2C1 | -7.5 |
| CCOc1ccc(N(CC(=O)NC2CCCCC2)C(=O)CCC(=O)Nc2ccccn2)cc1 | -23.3 |
| CC1(C)Cc2c(sc3nc(NCCN4CCOCC4)n4ncnc4c23)CO1 | -5.72 |
| CC(=O)c1c(C)n(Cc2ccccc2)c2ccc(O)cc12 | 12.8 |
| CCOc1ccccc1N1CC(C(=O)NNC(=O)c2cc(OC)c(OC)c(OC)c2)CC1=O (stereo not shown) | 9 |
| CC(=O)c1ccc(Nc2c3c(c(C#N)c4nc5ccccc5n24)CCC3)cc1 | -73.2 |
| O=C(O)C1CCN1C1CCCCC1 (stereo not shown) | 5.54 |
| Cc1ccc(N=C(N)N=C(N)N)cc1 | 16.9 |
| COCCNS(=O)(=O)c1cc(C(=O)O)ccc1OC | 15.9 |
| Cc1ccc(CN2CCN(CCC(C)C)C(CCO)C2)s1 (stereo not shown) | -29.5 |
| COc1ccc(C(=O)NNC(=O)c2ccc(C(C)(C)C)cc2)cc1 | 4.1 |
| CN1C(C(=O)NCc2cccc(Br)c2)CC2Cn3c(nc4ccccc43)C21 (stereo not shown) | -67.7 |
| COC(=O)c1ccc(N2CCN(c3ccccc3)CC2)c(NC(=O)C2CC2)c1 | -35.6 |
| Cc1cccc(/C=C2/Sc3ccc(C(=O)NCCN4CCCC4)cc3NC2=O)c1 | -54.7 |
| CCOC(=O)N1CCN(S(=O)(=O)c2ccc(C(=O)N(CCN(C)C)c3nc4ccc(Cl)cc4s3)cc2)CC1.Cl | -28.5 |
| O=C(NC1CCCCC1)c1ccc(COc2ccccc2)o1 | 2.32 |
| COC(=O)c1ccc2c(=O)n(CCCCCC(=O)NCc3ccc4c(c3)OCO4)c(=O)[nH]c2c1 | -31.7 |
